# Screens: PubChem, National Center for Advancing Translational Sciences (NCATS)
# Shown are actives, neighbours in structure and some others; about 15% of the full set was active somewhere.
# HCMV inh: inhibitors of human cytomegalovirus | AID 1259415 | 410,000 tested, 4.5% active | HFF cells, HCMV-luciferase reporter, 72 h; stronger effect = lower value | activity change, negative = inhibition, % at 57.5 µM; in the data active means activity change below about -60%; inconclusive means no clear call, values can overlap the other calls; inactive means above about -39%; further: on the % scale 0 is the no-effect control and ±100 the full control effect
#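 Two-dose cell screen: HFF monolayers treated with compounds and infected with luciferase-expressing HCMV at 1 PFU/cell, 72 h at 37C, then lysed for luciferase measurement.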
# HCV inh: inhibitors of hepatitis C virus infection. Huh7.5.1 HCVcc-Cre infection, luciferase reporter, 44 h. Potency, µM (titrated, usually from 41.8 µM), for inactives: at the top dose activity change, negative = inhibition, actives largely listed as inhibitors. 340,000 tested, 3.4% active; further: potency means the concentration at half of the fitted maximal effect; on the % scale 0 is the no-effect control and ±100 the full control effect
#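 Infectious HCV cell culture screen: compound-treated cells (1,000/well, pre-plated 4 h) are infected with HCVcc-Cre at roughly 0.5 moi and grown 44 h. Infection is quantified by luciferase signal after 15 min substrate incubation at room temperature.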
# Sm TGR inh: S. mansoni TGR enzyme inhibition. purified TGR, DTNB reduction, TNB absorbance 405 nm. Potency, µM (top dose mostly 114 µM), without a hit: at the top dose activity change, negative = inhibition, most hits filed as inhibitors. Q962Y6. AID 485364. 360,000 tested, 3% active; further: potency means the concentration at half of the fitted maximal effect; on the % scale 0 is the no-effect control and ±100 the full control effect; nearly all actives have a fitted effect of over 60% in size
#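 Kinetic colorimetric format: TGR-catalysed, NADPH-driven DTNB reduction monitored via TNB absorbance. Enzyme dispensed at 20 nM; compound exposure 15 min at room temperature before reaction start.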
# Pf growth 96h: P. falciparum growth inhibition at 96 hour, primary screen for plastid delayed-death inhibitors; P. falciparum luciferase reporter growth, 96 h; Potency, µM (top dose mostly 28.7 µM), for inactives: at the top dose activity change, negative = inhibition, hits mostly inhibitors; 320,000 tested, 6.9% active; AID 504834; further: potency means the concentration at half of the fitted maximal effect; on the % scale 0 is the no-effect control and ±100 the full control effect
#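 P. falciparum expressing integrated firefly luciferase grown in erythrocytes (2% hematocrit, 0.05% parasitemia final) with compounds for 96 hours at 37 C, 5% CO2. Growth inhibition read as loss of luminescence after adding luciferase detection reagent.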
# SARS PLpro yeast: blocks SARS-CoV papain-like protease in a yeast assay; Potency, µM (doses to about 32.9 µM), for inactives: at the highest dose activity, positive = growth rescue, actives largely listed as activators; 330,000 tested, 0.19% active; AID 485353; S. cerevisiae expressing SARS-CoV PLpro, growth rescue; calls by dose curve; further: potency means the concentration at half of the fitted maximal effect; 0% is about no effect; nearly all actives have a fitted effect of over 55% in size
# Pf growth 48h: inhibits P. falciparum growth in the first generation, 48 h; P. falciparum luciferase growth in erythrocytes, 48 h; Potency, µM (doses to about 28.7 µM), without a hit: at the top dose activity change, negative = inhibition, actives largely listed as inhibitors; 310,000 tested, 5.9% active; AID 504832; further: potency means the concentration at half of the fitted maximal effect; on the % scale 0 is the no-effect control and ±100 the full control effect
#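 First compound was added to culture medium, then infected red cells at 0.1% parasitemia and 2% hematocrit (final). After incubation at 37 C under 5% CO2, luciferase detection reagent was dispensed and light output recorded.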
# * hit, by the source's call; u = inconclusive; x = no result given; ! = not confirmed by another sample; [ ] = dose if it differs, or a comment. Unless noted, the call rests on the fitted dose curve; in most records, active means well fitted curve in the direction sought with a large enough effect; inconclusive means small, poorly fitted or top-dose-only effect, or another doubt; inactive means no such curve, though single readings can be large; an effect the other way counts as inactive or inconclusive.
SMILES,HCMV inh,HCV inh,Sm TGR inh,Pf growth 96h,SARS PLpro yeast,Pf growth 48h
COc1ccccc1NC(=O)c1ccc2[nH]c(C)c(C)c2c1,81,u,-3%,62%,-5%,3%[0.00184 µM]
C=C1C[C@@]2(C)CCCC3=CC(=O)C=C[C@@]32Oc2ccccc21,-14,x,x,x,x,x
COc1ccc(Cl)cc1NC(=O)CN(C)C(=O)c1cc(=O)c2ccccc2o1,14,-20%,-12%,u,-7%,12µM*
COCc1cc(=O)[nH]c(N2CCN(c3ccccc3OC)CC2)n1,-2,12%,u,8.3µM*,4%,0%
C/C(=N\NC(=O)c1cc(Br)ccc1O)c1ccccn1,39,4%,1%,u,5%,u
COc1ccccc1-n1cnnc1SCC(=O)Nc1cccc(S(=O)(=O)N2CCCCC2)c1,-68*,9%,0%,21%,15%,-21%
COC(=O)C1=C(C)N(Cc2ccc(OC)cc2)C(=O)/C1=C\c1ccco1,-8,u,13µM*,u,0%,u
CC(C)(C)C1CCc2[nH]c3ccccc3c(=O)c2C1 (stereo not given),-2,-4%,4%,u,-42%,0.52µM*
Clc1ccccc1CNCCCSc1nnnn1-c1ccccc1,0,x,0%,x,x,x
CCOC(=O)N1CCN(C(=O)COc2cc(=O)n(CC)c3ccccc23)CC1,164,3%,8%,36%,3%,-12%
O=[N+]([O-])/C(C(Cl)=C(Cl)Cl)=C(/NC1CC1)Sc1ccccc1,-38,16%,4µM*,u,-1%,-1%
Cc1cccc(NC(=O)CN2C(=O)CCc3ccccc32)c1C,14,x,-1%,x,x,x
CCOc1ccc2ccc(OCC)c(/C=N/n3cnnc3)c2c1,57,u,5%,21%,-4%,0%
COc1cc(C(=O)N2CCC(NC(=O)C(Cc3ccc(C(C)C)cc3)NC(C)=O)CC2)cc(OC)c1OC (stereo not given),-5,23%,-17%,10%,-3%,u
Cc1oc2c(CN(C)C)c(O)ccc2c(=O)c1-c1cscn1,9,3%,-25%,u,-1%,68%
Cc1ccc(-n2nc(C)c3c(C)c(CCC(=O)NCCCOC(C)C)c(C)nc32)cc1,u,u,3%,-1%,0%,u
CCc1c(C)sc(NC(=O)Cn2nc(C(F)(F)F)c3c2CCCC3)c1C#N,16,12%,1%,16%,2%,20%
Cc1ccc(N2C(=O)CC(Cc3cccc(C)c3)C2=O)cc1 (stereo not given),-6,15%,0%,0.29µM*,0%,10%
CNc1ncnc2c1ncn2[C@H]1CN(Cc2ccc3c(c2)OCO3)C[C@@H](CO)O1,-4,x,x,x,x,x
COc1ccc(OC)c(-c2nc3c(C#N)c[nH]n3c2NC2CCCCC2)c1,-22,x,-13%,x,x,x
Cc1cccn2c(=O)c3cc(C#N)c(=NC(=O)c4ccco4)n(Cc4ccco4)c3nc12,-27,u,u,u,0%,u
COc1cc(/C=C/C(=O)OCC(=O)NCc2ccco2)ccc1O,-11,u,28µM*,5%,6%,u
Cc1ccc(S(=O)(=O)N2CCOCC2)cc1C(=O)OCC(=O)N1c2ccccc2NC(=O)C1(C)C,x,x,-1%,x,4%,-19%
O=C(NC(C(=O)N/N=C/c1ccncc1)c1n[nH]c(=O)c2ccccc12)c1ccccc1 (stereo not given),-20,13%,-5%,-21%,2%,-10%
O=C(Nc1ccc(N2CCN(Cc3ccccc3)CC2)cc1)c1ccco1,-82*,2%,-6%,10%,u,u
SMILES,HCMV inh,HCV inh,Sm TGR inh,Pf growth 96h,SARS PLpro yeast,Pf growth 48h
COc1ccc(S(=O)(=O)n2nc(OC(=O)c3ccco3)cc2N)cc1,58,12%,22µM*,u,-10%,51%
CCOc1ccccc1NC(=O)CCS(=O)(=O)c1cccs1,16,-8%,56µM*,29%,-3%,14%
COC1CC(N)C2OC(c3ccccc3)OCC2O1 (stereo not given),-17,x,x,x,x,x
CS(=O)(=O)Nc1ccc(C2=NN(S(C)(=O)=O)C(c3ccc4c(c3)OCO4)C2)cc1 (stereo not given),63,1%,-2%,2.9µM*,-3%,148%
COc1ccc(Cn2c(C(=O)O)c(CNCCc3ccccc3Cl)c3ccc(C)cc32)cc1,-105*,x,4%,x,x,x
Cc1cccn2c(=O)c(/C=C(\C#N)S(=O)(=O)c3ccccc3)c(Oc3ccc(Cl)cc3)nc12,75,u,6%,12µM*,1%,u
CCc1cccc(NC(=O)C2CCCN2S(=O)(=O)c2ccc3c(c2)CC(C)N3C(C)=O)c1 (stereo not given),-22,-21%,-8%,u,4%,12µM*
Cn1c(=O)c2c([nH]c(=O)n2Cc2ccc(Cl)cc2Cl)n(C)c1=O,9,x,4%,x,x,x
CCOc1ccc(NC(=O)c2cc(S(=O)(=O)N3CCCCC3)c[nH]2)cc1,-65*!,u,-25%,21%,6%,-28%
c1ccc(Sc2ncnc3ccccc23)cc1,-74*,21%,u,u,-2%,u
CC(=O)Nc1ccc(C#Cc2ccc(NC(C)=O)cc2)cc1,-72*,-6%,5%,72%,0%,47%
Cc1sc2nc(C(C)Nc3ccccc3N3CCOCC3)[nH]c(=O)c2c1C (stereo not given),25,u,12%,6.6µM*,9%,9.3µM*
Cc1ccc(-c2csc3ncnc(NS(=O)(=O)c4ccc(Cl)cc4)c23)cc1,u,28%,4%,u,-5%,6%
O=C(CCN1C(=O)/C(=C\c2ccccc2)SC1=S)NCCCN1CCOCC1,u,u,-12%,7.4µM*,0%,13µM*
CSCc1cc(N2CCCC2)nc(-c2ccccc2)n1,-1,u,10%,-10%,0%,87%
CCN1CCc2c(sc(NC(=O)c3ccc(S(=O)(=O)N(C)C4CCCCC4)cc3)c2C(N)=O)C1,u,x,-3%,x,x,x
COC(=O)c1c(NC(=O)COC(=O)CNC(=O)c2cccc(OC(F)F)c2)sc(C)c1C,0,x,x,x,x,x
Cc1cc(N2CCN(C3CCCCC3)CC2)nc2cccc(O)c12,u,u,u,u,4%,2.9µM*
COc1ccccc1NC(=O)C(C)OC(=O)C1CCC(C(C)(C)C)CC1 (stereo not given),-3,-7%[8.37 µM],0%,15µM*,-13%,2.9µM*
O=C1NC(=O)C(Cc2c[nH]c3ccccc23)N1 (stereo not given),-30,13%,0%,43%,0%,43%
